The values below come from PubChem BioAssay AID862 (The Scripps Research Institute Molecular Screening Center, 2007).

A word on the inhibition: it is the drop in the measured response relative to a control, in per cent.

Out of some 190,000 compounds screened, about 1,700 (0.89%) were called active. This is one part of a sample in which actives are shown more often than they occur.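 The calls were made as follows: active = inhibition above the mean inhibition across all screened compounds plus 3 SD (cut at about 44% in these data); inactive = the rest.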

This experiment can be described thus: IL-6 driven STAT3 reporter inhibitors, primary screen, U3A cells, luciferase, luminescence, MLSCN library (AID 862).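 Also: 0% = DMSO only wells and 100% = 100 µM nifuroxazide control wells.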 Conditions: IL-6 STAT3-luciferase reporter, at 5.5 µM, stronger effect = higher value, host cell line lacks STAT1.
On to `CCOC(=O)c1[nH]c2c(c1C)C(=O)CC(c1ccc(N(C)C)cc1)C2` (stereo not given), for which the inhibition is -3.7% (inactive). Consider `Clc1cccc(-c2nc(NCC3CCCO3)c3ccccc3n2)c1` (stereo not given), for which the inhibition was 15.5% (inactive). With `Cc1ccc(NC(=O)C(=O)NCC2CCN(C(=O)c3cccc([N+](=O)[O-])c3)CC2)cc1` the figure was 6.1% (inactive); with `Cc1ccc(CN(C)CC(=O)Nc2cccc([N+](=O)[O-])c2)o1`, 5.5% (inactive).

With `CN(CC(=O)Nc1cccc(F)c1)CC(=O)Nc1cccc([N+](=O)[O-])c1`, the inhibition is -4.2% (inactive). With `S=c1[nH]nc(Nc2ccccc2)s1` the figure was 12% (inactive); with `O=c1c2ccccc2nc2n1C(CSCc1ccccc1)CS2` (stereo not given), 18.7% (inactive); with `O=C(Nc1ccccc1F)c1ccc(Cn2cc(Br)cn2)cc1`, 14.9% (inactive).

For the compound `O=c1c2c(nc3cc(-c4cccc(Cl)c4)[nH]n13)CCCC2`, the inhibition was 65.7% (active). For `Cc1cccc(N(CC(=O)Nc2ccc(-c3nc4ccc(C)cc4s3)cc2)S(C)(=O)=O)c1`, the inhibition is 28% (inactive). For the compound `O=C(O)c1cccc(NC(=S)N/N=C/c2c[nH]c3ccccc23)c1`, the inhibition is 73.2% (active). The result for `CC(C)(C)C1CCC(OC(=O)CCC(=O)Nc2ccccc2)CC1` (stereo not given) reads 5.2% (inactive); that for `Cc1cc(C)nc(SC2CCCCC2NS(=O)(=O)c2ccc(Cl)cc2)n1` (stereo not given), -5.1% (inactive); that for `CCOC(=O)C(=Cc1ccccc1OC)C(=O)OCC`, 9.9% (inactive). With `CCNC(=S)NNC(=O)c1ccc2ncccc2c1` the figure was 7.8% (inactive); with `CCC(C)NC(=O)c1c(N)n(/N=C/c2cccs2)c2nc3ccccc3nc12` (stereo not given), 81.7% (active). The result for `CC1CCCN(S(=O)(=O)c2ccc(N(C(=O)c3cnccn3)C(C(=O)NC3CCCCC3)c3cccs3)cc2)C1` (stereo not given) reads 5.3% (inactive).

On to `COCCCNC(=O)/C=C/c1ccc(OCc2c(F)cccc2Cl)cc1`, for which the inhibition is 20% (inactive).

As for `O=C(Nc1ccn(Cc2ccccc2)n1)c1cccc(F)c1`, the inhibition was 12.5% (inactive). With `O=C(O)c1ccc(N/N=C/c2ccc3ncccc3c2)cc1` the figure was 69.5% (active); with `Cc1cccc(C(=O)N2CCCN(C(=O)c3cccc(C)c3)CC2)c1`, 3.3% (inactive). The result for `CC(=O)c1c(C)[nH]c(C(=O)Nc2cc(S(=O)(=O)N(C)C)ccc2C)c1C` reads 13.2% (inactive); that for `CCN(CCn1cccn1)Cc1nc(-c2ccc(C(=O)OC)cc2)no1`, 7.7% (inactive); that for `COc1ccc(-c2csc(NC(=O)CCCc3cccs3)n2)cc1`, 23.2% (inactive). The result for `CC(=O)Nc1ccc(C(=O)CSc2nnc(Cc3ccccc3)o2)cc1` reads 0.2% (inactive).

As to `O=C(O)c1ccc(N/N=C/c2cn(-c3ccccc3)nc2-c2cccs2)cc1`, the inhibition is 1% (inactive). Regarding `CC[C@H]1CN2CCc3cc(OC)c(OC)cc3[C@@H]2C[C@@H]1C[C@H]1NCCc2cc(OC)c(OC)cc21`, the inhibition is 101% (active). Take `Cn1c(SCC(=O)Nc2ccc(Br)cc2F)nnc1-c1ccco1`: the inhibition is 7.9% (inactive). With `Cc1ccc(-c2nnc(-c3ccc(NC(=O)c4cccs4)cc3)o2)cc1` the figure was 11.8% (inactive); with `Cc1nc(-c2ccc(NC(=O)c3cccs3)cc2)cs1`, 78.1% (active); with `COc1ccc(/C=C/C(=O)OCC(=O)NCc2cccs2)cc1OC`, -9.7% (inactive). Regarding `O=[N+]([O-])c1cc(S(=O)(=O)N2CCCC2)ccc1NN=C1CCCC1`, the inhibition is 8.3% (inactive).

In the case of `O=C(CN1C(=O)c2ccccc2S1(=O)=O)N1CCc2ccccc21`, the inhibition is 89.1% (active). With `Cc1cccc(OCCNC(=S)NC(=O)c2cccnc2)c1` the figure was -5% (inactive); with `COc1cccc(/C=C/C(=O)Nc2ccc3c(c2)OCCO3)c1`, 30.9% (inactive); with `CCCCCC(=O)Nc1ccc(-c2cn3cccnc3n2)cc1`, 11.1% (inactive). With `CCCc1cc(=O)[nH]c(SCC(=O)c2cc(C)n(CCC)c2C)n1` the figure was 10.6% (inactive).

With `Cc1ccc(-n2c(SCC(=O)N/N=C/C=C/c3ccccc3[N+](=O)[O-])nc3ccccc3c2=O)cc1`, the inhibition was 1.3% (inactive). With `O=S(=O)(Nc1ccccn1)c1ccc(Oc2ccccc2)cc1` the figure was -1.5% (inactive); with `O=C(Nc1ccc2cn[nH]c2c1)c1ccc(S(=O)(=O)N2CCOCC2)cc1`, -32.5% (inactive); with `Cn1cc([N+](=O)[O-])c(C(=O)Nc2ccc3c(c2)OCCO3)n1`, 51.3% (active). `Cc1nc2cc(NC(=O)NC3CC3)ccc2n1C`: the inhibition is 7.5% (inactive). Take `Cc1cccc(C(=O)OC(C)CN2CCN(C)CC2)c1` (stereo not given): the inhibition was 6.7% (inactive). With `Cn1c(N)c(C(=O)COC(=O)/C=C/c2ccc(OC(F)F)cc2)c(=O)n(C)c1=O` the figure was 26.3% (inactive); with `COc1cc(N=Cc2c(O)[nH]c3ccccc23)cc(OC)c1OC`, 56% (active).

For `Cc1cc(C(=O)CSc2nc(N)cc(=O)[nH]2)c(C)n1-c1cccc(F)c1`, the inhibition was 20.1% (inactive). With `CC(C)C(=O)Nc1ccc2c3c(cccc13)CC2` the figure was 1.8% (inactive); with `COc1cccc(/C=C/c2ccc3ccccc3n2)c1OC(C)=O`, 89.8% (active).

Regarding `Cc1noc(NS(=O)(=O)c2ccc(N/C=C/C(=O)c3ccccc3)cc2)c1C`, the inhibition is -6.5% (inactive). The result for `Cc1ccc2nc(-c3ccc(NC(=O)c4cccnc4)cc3)oc2c1` reads 67.9% (active). The result for `Cn1c(CN2CCOCC2)nc2cc(NC(=O)c3ccc(Cl)cc3)ccc21` reads 66.2% (active); that for `CC(=O)NC(=S)NNC(=O)c1ccc(Br)cc1`, -0.5% (inactive); that for `Cc1ccc(NC(=O)Nc2nnc(-c3ccncc3)s2)cc1`, 9.8% (inactive).

`CN(c1nc2ccccc2n2c(-c3ccco3)nnc12)S(=O)(=O)c1ccccc1`: the inhibition is 4.1% (inactive). In the case of `O=C(Nc1ccc(N2CCN(C(=O)c3cccs3)CC2)cc1)c1cccnc1Cl`, the inhibition is 1.7% (inactive).

For `Nc1nnc(SCn2nnc3ccccc3c2=O)s1`, the inhibition is 9.1% (inactive). On to `COc1ccc(C2=NOC3(CC(=O)N(c4ccc(C)cc4)C3=O)C2)cc1` (stereo not given), for which the inhibition was 0% (inactive). With `CCCCCc1ccc(-c2ccc(OCC)cc2)nc1` the figure was 25.3% (inactive); with `Cc1cccc(NC(=O)c2cc([N+](=O)[O-])ccc2N2CCN(C)CC2)c1`, 6.2% (inactive); with `COc1cc(SC)ccc1C(=O)Nc1nc(C)cs1`, 111% (active). The result for `CN1C(=O)/C(=C/c2ccco2)SC1=Nc1cccc(C(=O)O)c1` reads 3.5% (inactive); that for `OC(COc1ccc(CN2CCSCC2)cc1)CN1CCCCC1` (stereo not given), 4.3% (inactive); that for `CN(C)C(CNC(=O)c1cccc(C#N)c1)c1ccco1` (stereo not given), 5.3% (inactive).

For the compound `CCCCCC(=O)Nc1ccc2oc(-c3ccncc3)nc2c1`, the inhibition was 21.8% (inactive). As to `C=CCn1c(C)cc(C2=NNC(=NCC)SC2)c1C`, the inhibition was 108% (active). On to `Cc1ccc(S(=O)(=O)N(C)C)cc1NC(=O)COC(=O)c1c(C)noc1C`, for which the inhibition was 6.4% (inactive). With `C=CCNc1scc(-c2ccccc2)[n+]1CC=C` the figure was 4.7% (inactive); with `Cc1ccc(-n2ncc3c(=O)[nH]cnc32)c(C)c1`, 10.7% (inactive).

As to `Cc1ccc(Oc2ccc(N)cc2)cc1`, the inhibition was 0.4% (inactive). The result for `COc1cccc(-c2cc(C(=O)N/N=C/c3ccc(OC)c(COC(C)=O)c3)c3ccccc3n2)c1` reads -6% (inactive); that for `Cc1nn(CC#N)c(=O)n1N(C)c1ncc(C(F)(F)F)cc1Cl`, 6.6% (inactive). With `Cc1ccnc(NC(=O)C(C)N2C(=O)c3ccccc3C2=O)c1` (stereo not given) the figure was 1.4% (inactive); with `CCN1CCCC1CNc1ncnc2c1[nH]c1ccc(F)cc12` (stereo not given), -30.1% (inactive); with `Nc1ccc(Oc2ccc(Cl)cc2)cc1`, -0.6% (inactive). With `CC(Sc1nc(-c2ccccc2)cc(C(F)(F)F)n1)C(=O)Nc1ccc2c(c1)OCO2` (stereo not given) the figure was -2.7% (inactive).

On to `Cc1ccc(C(=O)Cc2nnc(C)s2)cc1`, for which the inhibition was -4.3% (inactive).

In the case of `O=c1c2c(nc3nc[nH]n13)CCC2`, the inhibition was -1.5% (inactive). The result for `CC(OC(=O)c1ccc2ccccc2n1)C(=O)c1ccccc1` (stereo not given) reads -6.4% (inactive); that for `Cc1ccnc(NC(=O)c2ccoc2C)c1`, 10.5% (inactive). As to `O=C(Nc1cccnc1)c1noc2c1CCCCC2`, the inhibition was 43.9% (active). `COc1cc(SC)ccc1C(=O)Nc1cc(C)ccn1`: the inhibition was 55.6% (active). For the compound `Cc1ccc(-c2cn3cc(C)ccc3n2)cc1`, the inhibition was 103% (active). On to `Cc1nc2ccccc2cc1O`, for which the inhibition was -75.4% (inactive).

In the case of `CC(=O)N1CCc2cc(Br)cc(S(=O)(=O)CCC(=O)Nc3c(C)n(C)n(-c4ccccc4)c3=O)c21`, the inhibition was -1.8% (inactive). The result for `O=C(NCCCn1ccnc1)C(=O)c1cn(CC(=O)N2CCCCCC2)c2ccccc12` reads 6.5% (inactive); that for `CCc1ccc2oc(-c3ccc(N)cc3)nc2c1`, 79.6% (active); that for `c1ccc(Nc2nc(-c3ccncc3)cs2)nc1`, 9.9% (inactive). `Fc1ccc(CNCc2ccc(Br)cc2)cc1`: the inhibition is 19.2% (inactive). The result for `CCOc1cc(NC(=O)c2ccccn2)c(OCC)cc1NC(=O)c1ccc(OC)cc1` reads 13.8% (inactive); that for `CCCCCCCCn1c2c(c(=N)c3c1CCC3)CCCC2`, 76.2% (active). The result for `Cc1ccc(-n2cc3ccc([N+](=O)[O-])cc3n2)cc1` reads 38.8% (inactive); that for `CCn1c(/C=C/c2ccc([N+](=O)[O-])o2)nc2ccccc2c1=O`, 25.7% (inactive); that for `Cc1ccc(CC2CC(=O)N(c3nc(C)cc(C)n3)C2=O)cc1` (stereo not given), -0.9% (inactive).

For the compound `COc1ccc(OCc2cccc(C(=O)N3CCCC3)c2)cc1`, the inhibition was 29% (inactive).

On to `Cc1cccc(NC(=S)NC23CN4CN(CN(C4)C2)C3)c1`, for which the inhibition was 4.5% (inactive). With `COc1ccc(C(=O)Nc2ccccc2C(=O)N/N=C/c2ccc(O)c(OC)c2)cc1` the figure was 106% (active); with `CC1CC(C)CN(CCC(=O)Nc2ccc3c(c2)CCC3)C1` (stereo not given), 3.9% (inactive); with `O=C1CCCc2c1nc(-c1cccc(Cl)c1)n2O`, -13.1% (inactive). The result for `COc1cccc(C(=O)Nc2cccnc2)c1OC` reads 2.9% (inactive); that for `CO/N=C/CC(=O)c1ccc(OC)cc1`, 6.2% (inactive); that for `O=C(Oc1ccc(-c2nc(-c3ccccn3)no2)cc1)c1ccccc1`, 76.7% (active).

Regarding `CCC(=O)c1ccc(OCC(O)Cn2nc(C)c(C(C)=O)c2C)cc1` (stereo not given), the inhibition is 22.7% (inactive). With `CCC(=O)Nc1ccc2c(c1)nc(CCN1CCN(C)CC1)n2C` the figure was 9.8% (inactive); with `COC(=O)c1sc2[nH]c(=S)n(N)c(=O)c2c1C`, 8.3% (inactive); with `Cc1cc(NC(=O)c2cc(-c3cccs3)on2)nn1Cc1ccc(Cl)cc1`, 47.2% (active).
